In PubChem BioAssay (NCI) one finds growth data, which are given here for 40 compounds.

About 83,000 compounds went through this panel and 20% of them were active in at least one assay; those are over-represented in the sample as a whole.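 Activity criterion: percent growth below 10, measured after cells in 96-well plates were exposed to a single compound concentration for 48 hours.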 Active and inactive are the calls of the source.

In the assay the test system is MDA-MB-468 breast. The assay can be described thus: NCI-60 one-dose screen, 48 h (100 = growth as untreated, 0 = no growth, -100 = all killed). The following applies: 10 µM unless noted.
As for `Cc1ccc(C(CN(C)C)C(=O)c2ccccc2)cc1` (stereo not given), the growth was 4.73% (active).

With `O=S(=O)(c1ccccc1)N1CCCc2ccccc21`, the growth was 104% (inactive). For `COc1ccc2[nH]cc(C(c3cc(F)cc(F)c3)c3c[nH]c4ccc(OC)cc34)c2c1`, the growth was 89.6% (inactive).

On to `NC(=O)Nc1cc(-c2cccc(F)c2)sc1C(=O)N[C@H]1CCCNC1`, for which the growth is -60.5% (active).

`c1nc2ccc(-c3cc4ccc5[nH]ncc5c4c4c3CCCC4)cc2[nH]1`: the growth is 17.1% (inactive).

As to `Nc1nc(N)c2cc(CNc3ccc(Cl)c(Cl)c3)ccc2n1`, the growth was -75.3% (active). The value for `Oc1cccc2ccc(-c3nnc(SCc4ccc(O)c5ncccc45)n3-c3ccccc3)nc12` was 6.6% (active); that for `O=C1Nc2ccccc2[C@]12CC(c1ccccc1)=NN2` was 56.5% (inactive); that for `O=C1/C(=C/c2ccc(Cl)cc2)CN(C(=O)C(Cl)Cl)C/C1=C\c1ccc(Cl)cc1` was -59.7% (active). For the compound `CCC1CCc2nc3sc(C(=O)Nc4cccc(C)c4)c(N)c3cc2C1` (stereo not given), the growth is 44.5% (inactive). On to `CCOC(=O)c1ccc(NC(=O)Nc2nncs2)cc1`, for which the growth was 12.5% (inactive). As for `C/C(Cc1ccc(Cl)cc1)=C(\c1ccc(OCCN2CCCCCC2)cc1)c1ccc(OC(=O)C2CCCCC2)cc1`, the growth is 52.2% (inactive). Turning to `CN1C(=O)N(C)C2Nn3c(s/c(=C\c4ccccn4)c3=O)=NC21` (stereo not given), the growth is 95.6% (inactive). As for `CCCCCCn1c(-c2ccc(C(=O)O/N=C(\N)c3ccc4c(c3)OCO4)cc2)nc(-c2ccccc2)c1-c1ccccc1`, the figure is 43.4% (inactive). As for `CC(=O)Nc1ccc(C)c(Nc2cc(-c3ccc(-n4cccn4)cc3)[nH]n2)c1`, the figure is 20% (inactive); as for `CS(=O)(=O)c1ccc(C(=O)Nc2ccc(Cl)c(-c3ccccn3)c2)c(Cl)c1`, 3.59% (active).

On to `COc1ccc(N/N=C/c2c(-c3ccc(S(C)(=O)=O)cc3)nc3ccccn23)cc1`, for which the growth was 58.2% (inactive). The value for `Cn1c(N2N=C(c3ccc(Cl)cc3)CC2c2ccccc2)nc(-c2ccccc2)c(C#N)c1=O` (stereo not given) was 74% (inactive); that for `COc1ccc(NC(=O)[C@H](C)NC(=O)OC(C)(C)C)cc1C(=O)Nc1cccc(-c2cc(=O)c3c(OC)c(OC)c(OC)cc3o2)c1` was 4.39% (active). Consider `CCc1ccc(-c2nnc(COc3ccc(-c4nc5cc(Cl)c(Cl)cc5[nH]4)cc3OC)o2)cc1`, for which the growth is 76.4% (inactive). The value for `S=C(Nc1ccc(C2=NCCN2)cc1)Nc1ccc(C2=NCCN2)cc1` was 67.6% (inactive); that for `CS(CCCCN=C=S)=NC(=O)c1c(F)c(F)c(F)c(F)c1F` (stereo not given) was 30.1% (inactive); that for `COc1ccc(-c2nsc3c2NC(=O)CC3c2cccc(F)c2)cc1` (stereo not given) was 19.7% (inactive).

As for `C[C@@H](Nc1c(C#N)cnc2ccc(-c3cnc(N)nc3)cc12)c1ccccc1`, the growth is -8.47% (active). In the case of `CCc1c2c(nc3ccc(OC(=O)NCc4ccc(B5OC(C)(C)C(C)(C)O5)cc4)cc13)-c1cc3c(c(=O)n1C2)COC(=O)[C@]3(O)CC`, the growth is -33.9% (active). As for `Nc1ccccc1SC(CC(=O)c1ccccc1)c1c(Cl)cccc1Cl` (stereo not given), the figure is 64.7% (inactive).

Consider `COc1ccc(/C=C2\Oc3cc(OCCN4CCCC4)ccc3C2=O)c(OC)c1`, for which the growth is 86.5% (inactive).

Turning to `NCCCOc1cc2ccccc2cc1C(=O)NCCCOc1cc2ccccc2cc1C(=O)Nc1ccc(Cl)cc1O`, the growth is -89.6% (active).

Consider `CC(C)n1nc(-c2ccc3oc(N)nc3c2)c2c(N)ncnc21`, for which the growth was -34.1% (active). As for `C=C(C)[C@@H]1CC[C@]2(C=NCCCNCCCCNCCCN)CC[C@]3(C)[C@H](CC[C@@H]4[C@@]5(C)CCCNC(C)(C)[C@@H]5CC[C@]43C)[C@@H]12`, the figure is 98.5% (inactive); as for `COc1cc2nc3cc([N+](=O)[O-])ccc3c(NCCNCC(C)O)c2cc1OC` (stereo not given), -45.6% (active); as for `COc1ccc2c(c1)N(CCO)C1=C(C(=O)OC1)C2c1cc(OC)c(OC)c(OC)c1` (stereo not given), 3.62% (active). As for `COc1ccc(N2C(=O)c3cc(OC)c(OC)cc3NC2SCc2ccccc2)cc1` (stereo not given), the figure is 108% (inactive); as for `O=C(Nc1cccc(NC(=O)C2CCCCC2)c1)c1ccccn1`, 116% (inactive). Turning to `CN1C(=O)N(C)[C@H]2NC(NN)=N[C@H]21`, the growth was 101% (inactive). As for `Nc1c(Cl)cc(N=Nc2ccccc2)cc1Cl`, the figure is -61.3% (active); as for `CN(C)CCCn1c2c(c3ccncc3c1=O)C(=O)c1ccccc1-2`, -16% (active); as for `COc1cc(N2C(=O)c3nccnc3C2=O)cc(OC)c1OC`, 115% (inactive). As for `O=C1C(Cl)=C(Nc2ccccc2)C(=O)C(Cl)=C1Nc1ccccc1`, the growth was 102% (inactive).

On to `COc1cc2oc(-c3ccc(NC(=O)c4ccccc4)cc3)cc(=O)c2c(OC)c1OC`, for which the growth is 96.5% (inactive).
